This is an account of results in PubChem BioAssay AID1347417 (National Center for Advancing Translational Sciences (NCATS), 2020).

Molecules are shown by their SMILES. Among all 120,000 compounds or so, about 5,300 (4.4%) were called active. A call without a number means that no potency is given here. Not shown: some 22% with an inconclusive outcome. Many of the other results were omitted from the sample, so actives are more common in it than they were. Unmarked numbers belong to inactive results. Calls come from the whole dose curve; as a rule, active = well fitted inhibition curve with a large enough effect; inconclusive = small, poorly fitted or top-dose-only effect; inactive = no such curve, though single readings can be large or run the other way.
Potency is the fitted concentration of half-maximal effect.

This test is described as follows: qHTS Primary assay for Inhibitors of Plasmodium falciparum Dd2 growth in vitro. Note: nearly all actives have a fitted effect of over 65% in size. The settings on record: P. falciparum Dd2 growth, SYBR Green, 72 h; series mostly up to 28.9 µM. The text has this:
Malaria, a parasitic disease spread to humans through the bite of a Plasmodium infected Anopheles mosquito, continues to be a global health burden affecting millions of people, with an estimated 228 million cases and 405,000 deaths in 2018. Concerns about safety and limitations of current antimalarial treatments strongly emphasize the need to develop new therapeutic options. The scarce number of chemotypes and validated drug targets with efficacy against the liver stage, have hindered development of new antimalarials. To address this, a chemoprophylactic drug discovery effort was conducted through a combined phenotypic high-throughput asexual blood stage and liver stage screen, providing a robust foundation to identify liver-stage active lead chemotypes. Compounds were initially screened against Plasmodium falciparum Dd2 strain parasites using a in vitro SYBRGreen-1 based 72 hr proliferation assay to identify novel chemotypes to advance to liver stage assays. NIH/NCATS Early Translation Branch Assay Submitter (PI): Anton Simeonov Ph.D.
Malaria-vivax Assay Protocol: PROTOCOL TABLE (as described by Inglese et al., 2007) SEQUENCE No. (e.g., 1, 2, 3, etc.); […] (e.g., Cells, Incubation, Reagent, etc.); VALUE; DESCRIPTION SEQUENCE, Parameter, Description 1; Reagent; 3 uL complete malaria growth medium, 1536 TC treated Black clear bottom plate 2; Controls; 23 nL positive control artesunate (300 nM final) to column 1; Neutral control DMSO to columns 2-4 3; Compound; 23 nL of compounds in dose response concentration (29 uM to 0.5 nM final) 4; Reagent; 5 uL malaria infected red blood cells (2.5% hematocrit final, 0.3% parasitemia 5; Time; 72 hours at 37C (5% O2, 5% CO2, 90% N2; 95% Rh) 6; Reagent; 2 uL lysis buffer/SYBRGreen-1, 25 sec shake immediately following dispense 7; Time; ~16 hours at 37C (5% O2, 5% CO2, 90% N2; 95% Rh) 8; Detector; EnVision (PerkinElmer) bottom read at 485/14nm excitation and 535/25 nm emission NOTES (numbers refer to sequence above): 1; Complete Malaria Growth Media: 1X RPMI-1640 w/L-glutamine, 5.5g/L Albumax II, 367 uM Hypoxanthine, 25 mM HEPES, 0.25% Sodium Bicarbonate, 35 uM Gentamicin sulfate 2; Controls were added using the Kalypsis Pintool (Wako USA) equipped with 1536 pinhead 3; Compounds were added in a 7-point, titration with a high final concentration of 29 uM by Pintool from seven inter-plate titrations of library plates and two DMSO control plates at the beginning and end (see Yasgar et al., 2008). 4; Red blood cells infected with Plasmodium falciparum Dd2 parasites were used. 6; Lysis buffer: 20 mM Tris-HCl, 10 mM EDTA, 0.16% Saponin, 1.6% Triton-X, 10X SYBR Green. REFERENCE: Inglese J, Shamu CE, Guy RK. 2007. Reporting data from high-throughput screening of small-molecule libraries. Nat Chem Biol. doi:10.1038/nchembio0807-438 Yasgar A, Shinn P, Jadhav A, Auld D, Michael S, Zheng W, Austin CP, Inglese J, Simeonov A. 2008. Compound Management for Quantitative High-Throughput Screening. J Lab Autom 13:79-89. doi:10.1016/j.jala.2007.12.004
Consider `COc1ccc(-c2noc(-c3cccn3CC(=O)Nc3ccccc3)n2)cc1F`, for which the Potency was 1.58 µM (active).
The same measure, in the same setting: then `Cc1noc(-c2cn(C3CCN(C(=O)c4ccoc4)CC3)nn2)n1`, with “inactive”; and `O=C(CN1C(=O)COc2ccc(C(=O)COc3ccc(Cl)cc3F)cc21)NCCc1ccccc1`, with “inactive”; and `N#Cc1cccc(CN2CCC(C3=NC(O)c4cc(F)ccc4N3)CC2)c1` (configuration not stated), with “inactive”.
For the compound `CC1=C[C@@H](CC#N)[C@H](C(C)C)C[C@H]1CC(=O)N1CCN(C)CC1`, the Potency result was “inactive”.
For the compound `CC1=C[C@@H](CNC2CCN(C)CC2)[C@H](C(C)C)C[C@H]1Cc1nc2ccccc2[nH]1`, the Potency is 7.08 µM (active).
For the compound `Cc1cc(C)cc(-n2ccnc2SCC(=O)Nc2nc3ccccc3s2)c1`, the Potency entry is “inactive”.
`O=C1NCCCCCCN(Cc2ccncc2)[C@@H]2CN(C(=O)Nc3ccc4c(c3)OCCO4)CC[C@@H]12`: the Potency entry was “inactive”.
Consider `CC(C)(Oc1nn(CCOc2ccccc2)c2ccccc12)C(=O)NCCCn1ccnc1`, for which the Potency entry is “inactive”.
On to `CC(=O)c1ccc(NC(=O)COc2ccccc2-c2nc(-c3ccccc3)no2)cc1`, for which the Potency result was “inactive”.
With `O=C(COc1ccccc1)N[C@H]1[C@H](O)[C@H](O)C[C@@H]1c1ccc(C(F)(F)F)cc1`, the Potency entry was “inactive”.
Consider `CCOc1ccc(NC(=O)Cn2cc(C(=O)c3ccc(C)cc3)c(=O)c3cc4c(cc32)OCCO4)cc1`, for which the Potency result was “inactive”.
Still for that read-out and setting: then `c1cc(CN2CCOC[C@H]2c2ncc(-c3ccncc3)[nH]2)ccn1`, with “inactive”.
For the compound `CCOc1ccccc1N(CC)C(=O)Nc1cn(C)c(=O)c2ccccc12`, the Potency entry was “inactive”.
`COc1cccc(CNCc2c(C(=O)O)n(Cc3ccc(C)cc3)c3cc(C)ccc23)c1OC`: the Potency is 10 µM (active).
In the case of `CNC(=O)[C@@H]1CN(C(=O)C2CC=CCC2)C[C@H]1c1nc(C)no1` (some centres not stated), the Potency result was “inactive”.
With `CC(C)CN=C1S[C@H]2[C@H]([C@@H](O)[C@H](O)C[C@@H]2C(N)=O)N1Cc1ccc(F)cc1`, the activity, negative = inhibition was 4.29% [at 44.1 µM].
For the compound `CN(C)c1ccc(NC(=O)CSc2nc(-c3ccco3)cc(C(F)(F)F)n2)cc1`, the Potency entry is “inactive”.
On to `Cc1noc([C@@H]2CN(S(=O)(=O)c3ccc4c(c3)CCC4)C[C@H]2C(N)=O)n1`, for which the Potency entry is “inactive”.
Turning to `COCCOC1CN(C2CCN(C(=O)C3CCOCC3)CC2)C12CCCCC2` (configuration not stated), the Potency result is “inactive”.
As for `COc1cccc(-c2nc(N3CCOCC3)cc3c2CN(CC2CC2)C3=O)c1`, the Potency is 11.2 µM (active).
For `CCOC(=O)C1(Cc2ccc(F)cc2F)CCCN(Cc2cccc(OC)c2O)C1` (configuration not stated), the Potency was 3.16 µM (active).
Consider `Cc1ccc(C)c(C(=O)NC2CCN(c3cnn(CC4CC4)c(=O)c3)CC2)c1`, for which the Potency result was “inactive”.
Regarding `COc1ccc(NC(=O)Cn2c(=O)n(Cc3ccc(C(=O)NCc4ccccc4Cl)cc3)c(=O)c3ccccc32)cc1`, the Potency was 10 µM (active).
For the compound `CCOc1cc(=O)n2c(c1C(=O)Nc1ccc(F)cc1F)CCCC2`, the Potency entry was “inactive”.
For the compound `Cc1ccc(NC(=O)Cn2cccc2-c2nc(-c3ccc4c(c3)OCO4)no2)cc1Cl`, the Potency result was “inactive”.
Turning to `CCC(C)N1Cc2cc(NC(=O)c3ccc([N+](=O)[O-])cc3)ccc2OCC1=O` (configuration not stated), the Potency entry is “inactive”.
As for `COCCNc1ncccc1-c1noc([C@@H]2CCCN2Cc2ccc3c(c2)OCO3)n1`, the Potency result was “inactive”.
As to `CN(Cc1cccn1C)Cc1ccnn1C`, the Potency result was “inactive”.
Take `C[C@@H]1CN(C(=O)c2ccc(-c3ccn[nH]3)cc2)CC[C@@]1(O)C1CCOCC1`: the Potency entry is “inactive”.
Take `COc1ccc(CC(=O)NC[C@@H]2C=C(C)[C@H](Cc3nc4ccncc4[nH]3)C[C@H]2C(C)C)cc1`: the Potency result is “inactive”.
For `COc1ccc(CCC(=O)N2CCC(Cc3nncn3C(C)C)C2)cc1` (configuration not stated), the Potency entry was “inactive”.
`CCn1c(=O)c2cc(C(=O)NCCc3ccc(Cl)cc3)sc2c2ccccc21`: the Potency result is “inactive”.
Same read-out and setting: then `COc1ccc(C(=O)N2CCc3nc(C(C)C)nc(-c4ccc(Cl)cc4)c3CC2)cc1`, with 11.2 µM (active); and `COc1ccc(-c2noc(CC3CCN(C(=O)Cc4ccc(OC)c(OC)c4)CC3)n2)cc1`, with 11.2 µM (active); and `Cc1ccc2c(c1)N1C(=O)OC[C@@H]1CCN(C(=O)c1ccnc(Cl)c1)C2`, with “inactive”.
`O=C(c1nc2c(o1)CCN(Cc1ccccc1F)CC2)N1CCOCC1`: the Potency entry was “inactive”.
As to `CCOC(=O)c1ccc(NC(=O)Cn2nc3c(cc2=O)CN(C(C)=O)CC3)cc1`, the Potency entry is “inactive”.
On the same count and under the same terms, then `CC(=O)N1CCN(c2ccc3nnc(-c4ccc(C)cn4)n3n2)CC1`, with “inactive”.
In the case of `CN(Cc1ccc(-c2ccccc2)cc1)C(=O)c1ccccc1F`, the Potency entry is “inactive”.
With `Cn1cc(CN2CCN(Cc3ccccc3)CC2)ccc1=O`, the Potency result is “inactive”.
Same read-out and setting: the result for `Cc1ccc(NC(=O)Cn2c(-c3ccc(Cl)cc3)nc(C)c(CCO)c2=O)cc1C` reads “inactive”; that for `Cc1cc2nc3n(c(=O)c2n1CC(=O)NC(C)CCc1ccccc1)CCCC3` (configuration not stated), “inactive”; that for `O=C(NCC1(COc2cccnc2)C[C@@H](O)[C@@H](O)C1)C1CCCC1` (some centres not stated), “inactive”.
Regarding `C=CCN(C)C(=O)[C@@H](C)C1CC[C@@]2(C)Cc3sc(Nc4c(Cl)cccc4Cl)nc3[C@@H](C)[C@@H]2[C@H]1O` (some centres not stated), the Potency entry was “inactive”.
For `Cc1nc(N2CCC(NC(=O)c3cnccn3)CC2)cc(C(F)(F)F)n1`, the Potency result is “inactive”.
With `CCC(=O)N1CCc2c(sc3ncnc(NCc4cccnc4)c23)C1`, the Potency result was “inactive”.
